Assay results from PubChem BioAssay.
Activity calls are given as the source filed them. Unless noted, the rule behind the calls is not given here.

Experiments:
[1] = HepG2 liver cancer cell viability effects, profiling panel, resazurin fluorescence, 24 h, PK04 Diversity Set (AID 1172); settings: higher = more signal
[2] = basal S. cerevisiae growth modulation, no modifier, primary screen, OD600, strain BY4716, 24 h, basal condition (AID 1173); settings: OD600, 24 h, higher = more signal, called active from +8 up or from −8 down
[3] = MM1S myeloma cell viability, profiling panel, resazurin fluorescence, basal, 24 h, PK04 Diversity Set (AID 1174); settings: higher = more signal, called active from +8 up or from −8 down;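 note: MM1S multiple myeloma cell line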
[4] = molecular target: Dihydroorotate dehydrogenase (quinone), mitochondrial (Plasmodium falciparum (isolate 3D7)) (UniProt Q08210); assay: PfDHODH enzyme inhibitors, primary screen, biochemical, C-terminal His tag, absorbance 600 nm (AID 1175); settings: DCIP absorbance 600 nm, higher = more signal, called active from +8 up or from −8 down;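 note: recombinant parasite enzyme with a five histidine tag at its C terminus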
[5] = P. aeruginosa biofilm formation inhibitors, primary screen, strain PAO1, LB-PBS medium, absorbance 600 nm (AID 1176); settings: P. aeruginosa PAO1 growth/biofilm, A600, 12 h; higher = more signal
[6] = S. cerevisiae RM11-1a growth modifiers, primary screen, strain RM11-1a, OD600, basal, 24 h (AID 1177); settings: OD600, 24 h, higher = more signal, called active from +8 up or from −8 down;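 note: cultures grown under basal conditions with no added stressor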
[7] = E. coli acrAB mutant growth effects, primary screen, E. coli filamentation inducers, strain DRC39, OD650, 24 h (AID 1178); settings: higher = more signal, called active from +8 up or from −8 down;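 note: growth measured as culture turbidity by optical density at 650 nm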
[8] = E. coli acrAB mutant growth effects, primary screen, E. coli filamentation inducers, strain DRC39, OD650, 48 h (AID 1179);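 note: screen aims at cell division blockers that make cells filament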; settings: E. coli DRC39 delta-acrAB growth, higher = more signal, called active from +8 up or from −8 down
[9] = RPMI8226 myeloma cell viability, profiling panel, resazurin fluorescence, basal, 24 h, PK04 Diversity Set (AID 1180); settings: higher = more signal;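 note: RPMI8826 multiple myeloma cell line at 5000 cells per well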
[10] = molecular target: E3 ubiquitin-protein ligase XIAP (Homo sapiens) (UniProt P98170); assay: XIAP binders, primary screen, biophysical, small-molecule microarray, fluorescence 635 nm (AID 1181); settings: small-molecule microarray binding, higher = more signal;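 note: score merges 667 nm emission and signal to noise over triplicate slides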
[11] = tested on: XIP peptide (Xip251-270) binding; assay: small-molecule binders of XIP peptide, primary screen, biochemical, small-molecule microarray, fluorescence 635/667 nm, 0.1 µg/mL protein (AID 1182); settings: fluorescent protein binding, 635 nm, higher = more signal, called active from +8 up or from −8 down
XIP peptide (Xip251-270) = assay: small-molecule binders of XIP peptide, primary screen, biochemical, small-molecule microarray, fluorescence 635/667 nm, 0.5 µg/mL protein (AID 1183); settings: small-molecule microarray binding, fluorescence 635 nm; higher = more signal
[12] = Plasmodium falciparum growth inhibition, primary screen, strain 3D7, DAPI fluorescence, 100 nL (AID 1184);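 note: parasites grown inside human red blood cells in medium with human serum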; settings: P. falciparum 3D7 growth, 3 d, higher = more signal
[13] = molecular target: Homeobox protein Hox-A13 (Mus musculus) (UniProt Q62424); assay: inhibitors of HoxA13-DNA binding, primary screen, biochemical, fluorescence polarization, labeled oligonucleotide (AID 1185); settings: 15 min, higher = more signal, called active from +8 up or from −8 down
[14] = inhibitors of hydroxyurea-induced Chk1 phosphorylation, primary screen, imaging, HeLa, phospho-Chk1 antibody, percent positive cells (AID 1186); settings: hydroxyurea-induced phospho-Chk1 immunofluorescence imaging, higher = more signal
[15] = inhibitors of hydroxyurea-induced Chk1 phosphorylation, primary screen, imaging, HeLa, phospho-Chk1 nuclear intensity (AID 1187); settings: hydroxyurea-induced phospho-Chk1 immunofluorescence imaging, higher = more signal

E3 ubiquitin-protein ligase XIAP (Homo sapiens), sequence (P98170 whole entry, looked up): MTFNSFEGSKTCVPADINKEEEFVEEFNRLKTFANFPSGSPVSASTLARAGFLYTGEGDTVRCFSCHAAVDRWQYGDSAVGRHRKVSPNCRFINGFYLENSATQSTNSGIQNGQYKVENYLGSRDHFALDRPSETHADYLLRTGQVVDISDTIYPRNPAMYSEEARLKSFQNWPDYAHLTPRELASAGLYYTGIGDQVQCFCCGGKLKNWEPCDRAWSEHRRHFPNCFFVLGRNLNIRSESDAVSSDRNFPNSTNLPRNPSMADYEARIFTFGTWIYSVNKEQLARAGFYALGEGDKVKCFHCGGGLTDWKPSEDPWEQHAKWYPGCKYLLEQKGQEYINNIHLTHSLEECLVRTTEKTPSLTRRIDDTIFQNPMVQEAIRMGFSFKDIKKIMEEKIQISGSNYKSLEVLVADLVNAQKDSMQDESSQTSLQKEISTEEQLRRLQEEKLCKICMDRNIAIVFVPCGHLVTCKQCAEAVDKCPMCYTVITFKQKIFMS
Dihydroorotate dehydrogenase (quinone), mitochondrial (Plasmodium falciparum (isolate 3D7)), sequence (Q08210 whole entry, looked up): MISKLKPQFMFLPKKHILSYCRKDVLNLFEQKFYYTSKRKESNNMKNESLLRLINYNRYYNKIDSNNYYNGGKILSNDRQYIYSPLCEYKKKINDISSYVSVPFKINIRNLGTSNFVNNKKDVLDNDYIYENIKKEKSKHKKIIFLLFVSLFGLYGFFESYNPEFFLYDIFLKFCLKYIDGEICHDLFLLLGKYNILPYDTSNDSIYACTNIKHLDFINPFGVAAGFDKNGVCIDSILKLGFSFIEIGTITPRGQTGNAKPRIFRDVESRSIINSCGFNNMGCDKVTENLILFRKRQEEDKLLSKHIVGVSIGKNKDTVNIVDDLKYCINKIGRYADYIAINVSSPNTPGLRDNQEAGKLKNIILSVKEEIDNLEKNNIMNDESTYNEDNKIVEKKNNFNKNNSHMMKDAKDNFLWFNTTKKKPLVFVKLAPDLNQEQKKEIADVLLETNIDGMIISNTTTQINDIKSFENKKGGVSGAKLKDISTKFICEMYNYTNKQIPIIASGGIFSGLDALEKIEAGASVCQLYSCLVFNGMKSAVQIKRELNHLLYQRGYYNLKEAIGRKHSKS
Homeobox protein Hox-A13 (Mus musculus), sequence (Q62424 whole entry, looked up): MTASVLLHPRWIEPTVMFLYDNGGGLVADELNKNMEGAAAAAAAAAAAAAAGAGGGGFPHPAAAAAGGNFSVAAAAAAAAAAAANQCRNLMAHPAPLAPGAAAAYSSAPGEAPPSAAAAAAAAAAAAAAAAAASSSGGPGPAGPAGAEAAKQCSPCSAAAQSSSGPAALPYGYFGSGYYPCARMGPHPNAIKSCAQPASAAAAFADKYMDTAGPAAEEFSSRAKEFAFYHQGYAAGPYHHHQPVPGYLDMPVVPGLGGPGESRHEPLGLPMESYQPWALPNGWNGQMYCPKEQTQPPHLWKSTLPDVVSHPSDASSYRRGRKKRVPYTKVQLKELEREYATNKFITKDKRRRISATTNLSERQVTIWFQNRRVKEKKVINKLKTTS

Structure (SMILES) | z-score [1] | z-score [2] | z-score [3] | composite z-score [4] | z-score [5] | z-score [6] | z-score [7] | z-score [8] | z-score [9] | composite z-score [10] | composite z-score [11] | composite z-score (XIP peptide (Xip251-270)) | z-score [12] | z-score [13] | z-score [14] | z-score [15]
CC(=O)NCCCC[C@@H]1NC(=O)[C@@H]2C[C@H](C(=O)NCCCCCN)[C@H](c3cccc(OCCO)c3)N2C1=O | 0.619 | -0.659 (inactive) | 0.427 (inactive) | -0.585 (inactive) | 0.392 (inactive) | -1.42 (inactive) | 1.03 (inactive) | 1.9 (inactive) | 0.0926 | 0.087 | 0.845 (inactive) | 0.878 | 0.0297 | -2.54 (inactive) | -1.16 (inactive) | -0.913 (inactive)
Cc1ccccc1C(O)C1C=CC2C(=O)NC(=O)C2N1Nc1ccccn1 (stereo not drawn) | -1.07 | 1.21 (inactive) | -0.777 (inactive) | 1.57 (inactive) | 0.543 (inactive) | 0.487 (inactive) | -0.387 (inactive) | -0.316 (inactive) | -0.489 | 0.127 | 0.132 (inactive) | 0.11 | -0.461 | -1.11 (inactive) | -0.0651 (inactive) | -0.681 (inactive)
CCC1=C2CN(Cc3ccccc3)[C@@H](C(=O)Cc3ccccc3)C2C=CCC1 (stereo partly drawn) | 0.999 | -3.13 (inactive) | -0.192 (inactive) | -3.14 (inactive) | -1.61 (inactive) | 0.129 (inactive) | 0.941 (inactive) | -0.0333 (inactive) | -0.0509 | 0.0554 | 0.932 (inactive) | 0.758 | -1.75 | -4.07 (inactive) | 0.313 (inactive) | -0.119 (inactive)
C=CCN1C(=O)[C@]2(CCC(=O)OC(C)(C)C)N=C(c3ccc(OCCCO)cc3)O[C@@H]2c2ccccc21 | -1.11 | -1.32 (inactive) | -3.44 (inactive) | -0.292 (inactive) | 0.314 (inactive) | 0.853 (inactive) | 0.93 (inactive) | 0.685 (inactive) | -6.48 | -0.0387 | 0.0041 (inactive) | 0.464 | -1.34 | -2.63 (inactive) | -0.646 (inactive) | -0.541 (inactive)
NC(=O)[C@H]1[C@@H]2C(=O)O[C@@H](c3ccccc3)[C@@H](c3ccccc3)N2[C@@H](c2ccc(OCCO)cc2)[C@]12C(=O)Nc1ccc(C#CCCO)cc12 | -0.0423 | 0.704 (inactive) | -0.245 (inactive) | -0.624 (inactive) | 0.35 (inactive) | 1.78 (inactive) | -0.0157 (inactive) | 0.0992 (inactive) | -0.169 | -0.0884 | 0.32 (inactive) | 0.357 | 0.358 | -4.68 (inactive) | -0.317 (inactive) | -0.838 (inactive)
C=CCNC(=O)[C@@H]1[C@H]2C(=O)O[C@H](c3ccccc3)[C@H](c3ccccc3)N2[C@H](c2ccc(O)cc2)[C@@]12C(=O)N(C(=O)OCCOC)c1ccc(C#CC3=CCCCC3)cc12 | -0.411 | 0.0346 (inactive) | -0.279 (inactive) | 0.235 (inactive) | 1.26 (inactive) | 0.891 (inactive) | -0.713 (inactive) | -0.277 (inactive) | -1.09 | -0.0056 | 0.423 (inactive) | 0.672 | 0.608 | -0.465 (inactive) | -0.472 (inactive) | -1.01 (inactive)
CC[C@@H]1C=C(C(=O)O)[C@H](c2ccccc2)N1S(=O)(=O)c1ccc(C)cc1 | -0.791 | 0.34 (inactive) | -1.17 (inactive) | -0.95 (inactive) | 0.16 (inactive) | -1.02 (inactive) | -0.666 (inactive) | -0.135 (inactive) | -1.54 | -0.0663 | 0.336 (inactive) | 0.504 | 1.78 | -3.56 (inactive) | 0.504 (inactive) | 0.227 (inactive)
COc1cc2c(cc1O)C(C1CC1)N(C)CC2 (stereo not drawn) | 0.0514 | -0.391 (inactive) | 0.509 (inactive) | -0.501 (inactive) | -0.572 (inactive) | -0.0321 (inactive) | 0.115 (inactive) | 0.0029 (inactive) | -0.0158 | 0.175 | -0.198 (inactive) | 0.598 | -0.871 | -4.09 (inactive) | 0.2 (inactive) | 0.406 (inactive)
C=C(/C(=C/C[C@H](OC(C)=O)c1ccc(CO)o1)c1cnc2ccccc2c1)C(C)C | 0.523 | -0.269 (inactive) | -0.575 (inactive) | -7.07 (inactive) | 0.898 (inactive) | 0.376 (inactive) | 0.307 (inactive) | -0.219 (inactive) | -0.659 | -0.0095 | 0.0103 (inactive) | 0.769 | -1.14 | -6.46 (inactive) | -0.136 (inactive) | 0.181 (inactive)
CN1C2C=C(CCCO)C(C3C(=O)N(C(N)=O)C(=O)C32)C1C1CC1 (stereo not drawn) | -0.444 | 0.796 (inactive) | -0.179 (inactive) | -0.884 (inactive) | -0.341 (inactive) | -0.18 (inactive) | -0.686 (inactive) | -0.743 (inactive) | -0.761 | 0.0361 | 0.379 (inactive) | -0.0081 | 1.89 | -7.09 (inactive) | -0.25 (inactive) | 0.161 (inactive)
C#CCN(Cc1ccccc1Br)[C@H](/C=C/c1ccccc1)[C@@H](O)Cc1ccccc1 | 1.71 | 0.31 (inactive) | -0.309 (inactive) | 0.342 (inactive) | -0.0825 (inactive) | 1.05 (inactive) | 1.84 (inactive) | 1.24 (inactive) | -0.971 | -0.0559 | -0.368 (inactive) | -0.115 | -0.717 | -0.384 (inactive) | -0.162 (inactive) | 0.103 (inactive)
[N-]=[N+]=NCc1ccccc1C[C@@]1(C(N)=O)N=C(c2ccc(OCCCO)cc2)O[C@@H]1c1ccccc1 | 0.0565 | -0.165 (inactive) | -1.22 (inactive) | -0.239 (inactive) | 0.563 (inactive) | 0.115 (inactive) | 0.0937 (inactive) | -1.12 (inactive) | -1.37 | -0.11 | 0.755 (inactive) | 0.237 | -1.83 | -5.03 (inactive) | 0.107 (inactive) | 0.221 (inactive)
C=CCC(OC(C)=O)[C@@H]1[C@@H](N(Cc2ccc(-c3ccccc3)cc2)C(=O)c2ccc(-c3ccccc3)cc2)c2cc(OCCCO)ccc2N1C(=O)c1ccc2ccccc2c1 (stereo partly drawn) | -0.723 | 0.416 (inactive) | 0.149 (inactive) | -0.746 (inactive) | 0.35 (inactive) | -0.583 (inactive) | -0.91 (inactive) | -0.756 (inactive) | -0.205 | 0.0423 | -0.29 (inactive) | -0.482 | 0.248 | -0.68 (inactive) | 0.215 (inactive) | -0.144 (inactive)
NC(=O)NCC#Cc1ccc2c(c1)[C@]1(C(=O)N2)[C@H](c2ccccc2OCCO)N2[C@H](c3ccccc3)[C@H](c3ccccc3)OC(=O)[C@H]2[C@@H]1C(=O)O | 1.87 | -0.462 (inactive) | 0.877 (inactive) | -1.96 (inactive) | -0.0199 (inactive) | -0.246 (inactive) | 0.614 (inactive) | -0.727 (inactive) | 0.327 | -0.287 | 0.654 (inactive) | 0.418 | -0.373 | -7.04 (inactive) | 0.109 (inactive) | 0.239 (inactive)
COc1ccc([Si](C)(C)[C@H]2[C@H](CC(=O)N(CCO)Cc3ccccc3)O[C@@]3(C(=O)N(C)c4c(Br)cc(C)cc43)[C@@H]2C)cc1 | -1.86 | -2.5 (inactive) | -2.84 (inactive) | -0.474 (inactive) | 1.94 (inactive) | 0.257 (inactive) | 1.32 (inactive) | 0.677 (inactive) | -5.31 | 0.868 | 0.159 (inactive) | 0.334 | -2.08 | -6.1 (inactive) | -1.82 (inactive) | -1.22 (inactive)
O=C1OCCC=C[C@H]2OC34C=CCN(c5ccc6ccccc6c5)C(=O)[C@H]3N(CCCO)C(=O)[C@@H]4C12 (stereo partly drawn) | -0.0412 | -0.129 (inactive) | -0.284 (inactive) | -0.286 (inactive) | -0.385 (inactive) | 0.393 (inactive) | -0.127 (inactive) | -0.611 (inactive) | -0.496 | 0.158 | -0.725 (inactive) | -0.617 | -1.83 | -2.31 (inactive) | -0.292 (inactive) | -0.64 (inactive)
CC(C)N1C(=O)C[C@@](C(=O)NC2CC2)(c2ccc([N+](=O)[O-])cc2)[C@H]1c1ccc(CO)cc1 | -0.557 | -0.693 (inactive) | 0.616 (inactive) | -0.236 (inactive) | 1.6 (inactive) | -0.437 (inactive) | 0.209 (inactive) | 0.167 (inactive) | 0.499 | 0.236 | 0.65 (inactive) | 0.396 | -1.15 | -1.81 (inactive) | 0.254 (inactive) | 0.529 (inactive)
N#Cc1ccc(NN2C(C(O)c3ccc(Br)cc3)C=CC3C(=O)N(c4ccccc4)C(=O)C32)cc1 (stereo not drawn) | -1.3 | -3.42 (inactive) | -0.299 (inactive) | -1.03 (inactive) | 0.819 (inactive) | -1.85 (inactive) | 0.527 (inactive) | 0.656 (inactive) | -0.0706 | 0.179 | 1.13 (inactive) | 0.529 | 0.401 | -3.13 (inactive) | 0.0643 (inactive) | 0.0338 (inactive)
